A word on the AC50: it is the concentration giving half of the maximal activity seen.

Read-out in assay [1]: TIMP metallopeptidase inhibitor 1 (TIMP1), TIMP1 (gene 7076)
The assay is described as follows: BSK_hDFCGF_TIMP1: BioMAP Diversity Plus: hDFCGF Assay for TIMP metallopeptidase inhibitor 1 (TIMP1) Biomarker Activity (AID 2283062). The conditions noted are these: primary human foreskin fibroblasts; actives raise or lower the signal. A digest of the protocol:
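Bidirectional curve fitting against DMSO baseline yielded this endpoint, based on ELISA detection of TIMP-1 in primary human foreskin fibroblasts exposed to compound for 24 h.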

Read-out in assay [2]: Monokine induced gamma interferon (MIG), CXCL9 (gene 4283)
Description: BSK_hDFCGF_MIG: BioMAP Diversity Plus: hDFCGF Assay for Monokine induced gamma interferon (MIG) Biomarker Activity (AID 2283063). Particulars: primary human foreskin fibroblasts; actives raise or lower the signal. In a few lines:
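Endpoint derived by bidirectional fitting relative to DMSO; MIG quantified via ELISA in primary human foreskin fibroblasts harvested 24 h after dosing.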

Read-out in assay [3]: Matrix Metallopeptidase 1 (MMP1), MMP1 (gene 4312)
The assay is described as follows: BSK_hDFCGF_MMP1: BioMAP Diversity Plus: hDFCGF Assay for Matrix Metallopeptidase 1 (MMP1) Biomarker Activity (AID 2283064). Particulars: primary human foreskin fibroblasts; actives raise or lower the signal. In a few lines: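 ELISA read-out of MMP1 from human foreskin fibroblasts (primary skin cells), 24 h post-dose. Gain or loss of signal was fitted bidirectionally versus DMSO negative control; cytotoxicity was checked by SRB in parallel cultures.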

Read-out in assay [4]: Vascular cell adhesion molecule 1 (VCAM1), VCAM1 (gene 7412)
The assay is described as follows: BSK_hDFCGF_VCAM1: BioMAP Diversity Plus: hDFCGF Assay for Vascular cell adhesion molecule 1 (VCAM1) Biomarker Activity (AID 2283065).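 For AC50: VCAM-1 protein level quantified by ELISA after 24 h chemical exposure.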 Particulars: primary human foreskin fibroblasts; actives raise or lower the signal. In a few lines:
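Measured after 24 h chemical treatment of primary human skin fibroblasts, VCAM-1 was detected by ELISA and concentration-response analysed in both directions versus DMSO vehicle.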

Read-out in assay [5]: Plasminogen activator inhibitor-1 (PAI1), SERPINE1 (gene 5054)
The assay is described as follows: BSK_hDFCGF_PAI1: BioMAP Diversity Plus: hDFCGF Assay for Plasminogen activator inhibitor-1 (PAI1) Biomarker Activity (AID 2283066). Particulars: primary human foreskin fibroblasts; actives raise or lower the signal. A digest of the protocol: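 PAI-1 levels in human dermal foreskin fibroblasts were quantified by ELISA 24 h after dosing, with gain or loss analysed against DMSO. Overt cytotoxicity was checked by sulforhodamine B total-protein staining in parallel cultures.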

Read-out in assay [6]: Intercellular Adhesion Molecule 1 (ICAM1), ICAM1 (gene 3383)
Description: BSK_KF3CT_ICAM1: BioMAP Diversity Plus: KF3CT Assay for Intercellular Adhesion Molecule 1 (ICAM1) Biomarker Activity (AID 2283067). Particulars: primary human keratinocytes with fibroblasts; actives raise or lower the signal. A digest of the protocol: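 Bidirectional curve fitting against a DMSO baseline was applied to ICAM-1 ELISA signal from primary human skin co-cultures harvested 24 h after treatment, with SRB staining of parallel wells for overt cytotoxicity.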

Read-out in assay [7]: Interferon-gamma inducible Protein 10 (IP10), CXCL10 (gene 3627)
Description: BSK_KF3CT_IP10: BioMAP Diversity Plus: KF3CT Assay for Interferon-gamma inducible Protein 10 (IP10) Biomarker Activity (AID 2283068). The conditions noted are these: primary human keratinocytes with fibroblasts; actives raise or lower the signal. A digest of the protocol:
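In a primary skin co-culture of keratinocytes and fibroblasts, IP-10 is quantified by ELISA at 24 h after dosing. SRB staining of parallel wells monitors overt toxicity. Curves are fitted both directions against DMSO.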

Read-out in assay [8]: Interleukin-1 alpha (IL1a), IL1A (gene 3552)
Description: BSK_KF3CT_IL1a: BioMAP Diversity Plus: KF3CT Assay for Interleukin-1 alpha (IL1a) Biomarker Activity (AID 2283070). The conditions noted are these: primary human keratinocytes with fibroblasts; actives raise or lower the signal. A digest of the protocol: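 Primary skin co-culture (keratinocytes, foreskin fibroblasts), 24 h exposure; ELISA for IL-1a; bidirectional curve fit vs DMSO.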

Read-out in assay [9]: Transforming growth factor beta 1 (TGFb1), TGFB1 (gene 7040)
Description: BSK_KF3CT_TGFb1: BioMAP Diversity Plus: KF3CT Assay for Transforming growth factor beta 1 (TGFb1) Biomarker Activity (AID 2283072). Particulars: primary human keratinocytes with fibroblasts; actives raise or lower the signal. In a few lines: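 ELISA quantifies TGF-b1 at 24 h post-dose in a primary human skin co-culture of keratinocytes and fibroblasts, with gain or loss judged against DMSO. Parallel SRB total-protein staining flags overt cytotoxicity.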

Read-out in assay [10]: C-C motif chemokine 2 (Homo sapiens) (UniProt P13500)
The assay is described as follows: BSK_KF3CT_MCP1: BioMAP Diversity Plus: KF3CT Assay for Monocyte Chemoattractant Protein 1 (MCP1/CCL2) Biomarker Activity (AID 2283073). Particulars: primary human keratinocytes with fibroblasts; actives raise or lower the signal. In a few lines:
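Biomarker MCP-1 is measured by ELISA in primary human keratinocytes co-cultured with foreskin fibroblasts, 24 h after chemical treatment; DMSO serves as the negative control and activity baseline.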

Read-out in assay [11]: Matrix Metallopeptidase 9 (MMP9), MMP9 (gene 4318)
The assay is described as follows: BSK_KF3CT_MMP9: BioMAP Diversity Plus: KF3CT Assay for Matrix Metallopeptidase 9 (MMP9) Biomarker Activity (AID 2283074).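 For AC50: MMP9 protein level quantified by ELISA in the co-culture.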 Particulars: primary human keratinocytes with fibroblasts; actives raise or lower the signal. A digest of the protocol: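 ELISA read-out of MMP-9 at 24 h post-dosing in a co-culture of human skin keratinocytes and foreskin fibroblasts. Gain or loss of signal was fitted in both directions against DMSO.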

Read-out in assay [12]: urokinase plasminogen activator (uPA), PLAU (gene 5328)
Description: BSK_KF3CT_uPA: BioMAP Diversity Plus: KF3CT Assay for urokinase plasminogen activator (uPA) Biomarker Activity (AID 2283075). Particulars: primary human keratinocytes with fibroblasts; actives raise or lower the signal. A digest of the protocol: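 Skin co-culture (keratinocytes + foreskin fibroblasts), human primary; 24 h post-dose; uPA by ELISA; gain/loss fit vs DMSO baseline.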

Read-out in the next assay: CD40, CD40 (gene 958)
Description: BSK_LPS_CD40: BioMAP Diversity Plus: LPS Assay for CD40 Biomarker Activity (AID 2283076). Particulars: primary human HUVEC with PBMC; actives raise or lower the signal. In a few lines:
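Using a multiplexed primary human co-culture (umbilical vein endothelium plus PBMC), CD40 was read by ELISA 24 h after dosing, with cytotoxicity tracked by sulforhodamine B staining of parallel cultures and activity fitted bidirectionally versus DMSO.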

Read-out in assay [13]: E-selectin (Homo sapiens) (UniProt P16581)
The assay is described as follows: BSK_LPS_Eselectin: BioMAP Diversity Plus: LPS Assay for Eselectin Biomarker Activity (AID 2283077). Particulars: primary human HUVEC with PBMC; actives raise or lower the signal. In a few lines: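 Dose chemical onto LPS-driven HUVEC/PBMC co-culture; after 24 h, run ELISA for E-selectin; fit up- and down-going responses relative to DMSO control.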

A short description of assay [14]: BSK_LPS_SRB: Viability Assessment in the BioMAP Diversity Plus: LPS Assay (AID 2283079).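 Note: total protein by sulforhodamine B absorbance as a cytotoxicity measure; measured one day after compound addition.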 The conditions noted are these: primary human HUVEC with PBMC. In a few lines:
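Cytotoxicity endpoint in human endothelial–PBMC co-culture: 24 h exposure, then SRB (0.1%) staining, 560 nm read.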

Read-out in assay [15]: Interleukin-1 alpha (IL1a), IL1A (gene 3552)
Description: BSK_LPS_IL1a: BioMAP Diversity Plus: LPS Assay for Interleukin-1 alpha (IL1a) Biomarker Activity (AID 2283080). Particulars: primary human HUVEC with PBMC; actives raise or lower the signal. A digest of the protocol:
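Primary human HUVEC and PBMC co-culture stimulated with LPS is dosed and harvested at 24 h. Both increases and decreases in ELISA-measured IL-1a are scored relative to DMSO.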

Read-out in assay [16]: Monocyte Chemoattractant Protein-1 (MCP1), CCL2 (gene 6347)
Description: BSK_LPS_MCP1: BioMAP Diversity Plus: LPS Assay for Monocyte Chemoattractant Protein-1 (MCP1) Biomarker Activity (AID 2283081).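 For AC50: secreted MCP-1 protein quantified by ELISA in culture supernatant.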 Particulars: primary human HUVEC with PBMC; actives raise or lower the signal. In a few lines: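 Values derive from bidirectional fitting against DMSO of ELISA-measured MCP-1 in a human primary endothelial and mononuclear cell co-culture, 24 h after chemical addition under LPS activation.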

Assay [17] is described as follows: BSK_KF3CT_SRB: Viability Assessment in the BioMAP Diversity Plus: KF3CT Assay (AID 2283069).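 Note: read 24 h after compound addition.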 The conditions noted are these: primary human keratinocytes with fibroblasts. A digest of the protocol:
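SRB read-out at 560 nm (0.1% stain, TCA-fixed cells) gauges overt cytotoxicity in a human skin keratinocyte–fibroblast co-culture 24 h post-dosing. Signal change was fitted bidirectionally relative to DMSO control.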

Read-out in assay [18]: TIMP metallopeptidase inhibitor 2 (TIMP2), TIMP2 (gene 7077)
The assay is described as follows: BSK_KF3CT_TIMP2: BioMAP Diversity Plus: KF3CT Assay for TIMP metallopeptidase inhibitor 2 (TIMP2) Biomarker Activity (AID 2283071). Particulars: primary human keratinocytes with fibroblasts; actives raise or lower the signal. A digest of the protocol: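 TIMP-2 measured by ELISA at 24 h in human keratinocyte/fibroblast primary co-cultures exposed to chemicals. Both increases and decreases were fitted against DMSO. Parallel cultures were stained with SRB for total protein as an overt-cytotoxicity check.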

Active and inactive are the calls of the source. Rule for the calls: active = hit-call score of the fitted dose curve at least 0.9, where 1 is the maximum; inactive = score below 0.9.

Chain of E-selectin (Homo sapiens) (P16581 whole entry, looked up): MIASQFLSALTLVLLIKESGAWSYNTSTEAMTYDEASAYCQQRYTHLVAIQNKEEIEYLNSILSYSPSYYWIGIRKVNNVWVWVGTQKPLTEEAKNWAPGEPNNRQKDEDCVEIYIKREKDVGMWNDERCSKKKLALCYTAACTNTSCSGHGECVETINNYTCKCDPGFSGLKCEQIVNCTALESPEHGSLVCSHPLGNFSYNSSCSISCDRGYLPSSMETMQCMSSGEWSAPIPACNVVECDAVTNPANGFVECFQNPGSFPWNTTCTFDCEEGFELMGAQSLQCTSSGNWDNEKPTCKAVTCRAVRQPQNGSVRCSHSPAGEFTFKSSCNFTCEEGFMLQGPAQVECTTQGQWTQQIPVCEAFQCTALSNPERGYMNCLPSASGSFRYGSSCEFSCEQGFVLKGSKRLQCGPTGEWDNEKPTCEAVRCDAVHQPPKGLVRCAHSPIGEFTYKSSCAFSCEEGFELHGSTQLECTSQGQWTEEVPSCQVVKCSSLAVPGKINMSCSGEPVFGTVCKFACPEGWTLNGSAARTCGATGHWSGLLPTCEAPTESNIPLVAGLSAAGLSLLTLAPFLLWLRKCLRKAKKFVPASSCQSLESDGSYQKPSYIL

For the molecule `O=C(O)CC(O)(CC(=O)O)C(=O)O`, the outcome in assay [1], in assay [2], in assay [3], in assay [4], in assay [5] and in [6] was inactive. The outcome in assay [7], in [8], in assay [9], in assay [10], in [11] and in assay [12] was inactive. Further, the outcome with CD40, CD40 (gene 958) is “inactive”; in assay [13], “inactive”; in assay [14], “inactive”; in assay [15], “inactive”; in assay [16], “inactive”.
Take `Nc1nc(Cl)nc2c1ncn2[C@H]1C[C@H](O)[C@@H](CO)O1`: the result in [1], in assay [2], in [3], in assay [4], in assay [6] and in assay [7] was inactive. In addition, the result in [8], in assay [9], in assay [10], in assay [11], in assay [12] and in assay [13] was inactive. Also, the half-maximal activity concentration (AC50) in assay [5] was 10.2 µM (active); in the assay with CD40, CD40 (gene 958), 2.29 µM (active); in [14], 0.814 µM (active); in [15], 1.68 µM (active); in assay [16], 659 nM (active).
With `CCCCC(CC)COC(=O)CCCCCCCC(=O)OCC(CC)CCCC` (stereo unspecified), the result in assay [1], in [2], in assay [4], in [5], in assay [6] and in assay [7] was inactive. Moreover, the outcome in assay [17], in [8], in assay [18], in assay [9], in assay [11] and in assay [12] was inactive. Further, the outcome in the assay with CD40, CD40 (gene 958) is “inactive”; in assay [13], “inactive”; in assay [14] it was “inactive”; in assay [15] it was “inactive”; in [16], “inactive”.
For `Oc1ccccc1O`, the result in assay [1], in assay [5], in assay [7], in assay [13], in assay [15] and in [16] was inactive. Besides, the AC50 in assay [2] was 11.2 µM (active); in assay [4], 2.5 µM (active); in assay [6], 4.58 µM (active); in assay [8], 4.75 µM (active); in assay [9] it was 10.4 µM (active); in assay [11] it was 8.72 µM (active). For the same molecule, the AC50 was 20 µM (active) in [12]; 7.33 µM (active) with CD40, CD40 (gene 958); 7.37 µM (active) in assay [14].
